Data on seven compounds can be found in PubChem BioAssay (Tox21).

Values without a mark were called inactive. Inconclusive results are not listed. Active and inactive are the calls of the source. Unless noted, calls follow the shape of the dose curve; as a rule, active = well fitted curve in the direction sought with a large enough effect in the repeat runs; inconclusive = weak or mixed curves; inactive = no such curve, though single readings can be large; an effect the other way counts as inactive or inconclusive.

Assay [1] is described as follows: A CellTox Green Cytotoxicity Assay to monitor cytotoxicity in HEK293 cells - 32 hour (AID 1224881). Also: nearly all actives have a fitted effect of over 40% in size. A digest of the protocol:
(§1)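 HEK293 cells, 600/well, were preincubated 5 hours and then exposed to compounds at 37 C for up to 40 hours. A cell-impermeant cyanine dye staining dead-cell DNA was read by fluorescence at 0, 8, 16, 24, 32 and 40 h time points.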

A short description of assay [2]: A CellTox Green Cytotoxicity Assay to monitor cytotoxicity in HepG2 cells - 32 hour (AID 1224883). Also: nearly all actives have a fitted effect of over 50% in size. A digest of the protocol:
(§2)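 HepG2 cells, 600/well, preincubated 5 h with CellTox Green dye, then exposed to Tox21 compounds in DMSO at 37 C for up to 40 h. Dead-cell DNA fluorescence read at the indicated time point.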

Assay [3] can be described thus: A CellTox Green Cytotoxicity Assay to monitor cytotoxicity in HEK293 cells - 8 hour (AID 1224884). Also: nearly all actives have a fitted effect of over 35% in size. A digest of the protocol:
as §1

Assay [4] in a line: qHTS RealTime-Glo MT Cell Viability Assay in HepG2 cells - 16 hour (AID 1224885). Also: nearly all actives have a fitted effect of over 50% in size. A digest of the protocol:
(§3)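 qHTS, HepG2, 600 cells/well, RealTime-Glo (NanoLuc + prosubstrate) added with cells; 5 h preincubation; DMSO compound addition; 37 C; luminescence at 0/8/16/24/32/40 h.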

The nature of assay [5]: qHTS RealTime-Glo MT Cell Viability Assay in HEK293 cells - 24 hour (AID 1224886). Also: nearly all actives have a fitted effect of over 50% in size. Also: potency is read from the fitted curve at half-maximal effect. The gist of the method:
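Assay medium contained NanoLuc luciferase plus cell-permeant prosubstrate, added with HEK293 cells at 600 cells/well. After 5 h at 37 C/5% CO2 compounds were added; plates stayed at 37 C for 40 h with serial luminescence reads.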

Assay [6] can be described thus: A CellTox Green Cytotoxicity Assay to monitor cytotoxicity in HEK293 cells - 16 hour (AID 1224888). Also: nearly all actives have a fitted effect of over 35% in size. The gist of the method:
as §1

A short description of assay [7]: qHTS RealTime-Glo MT Cell Viability Assay in HepG2 cells - 0 hour (AID 1224889). Also: nearly all actives have a fitted effect of over 50% in size. A digest of the protocol:
as §3

A short description of assay [8]: A CellTox Green Cytotoxicity Assay to monitor cytotoxicity in HepG2 cells - 8 hour (AID 1224890). Also: nearly all actives have a fitted effect of over 45% in size. The gist of the method: as §2
Assay [9] in a line: qHTS assay to identify small molecule antagonists of the estrogen receptor alpha (ER-alpha) signaling pathway using the BG1 cell line in the presence of 0.1 nM 17-beta-estradiol - cell viability counter screen (AID 1259241). Also: nearly all actives have a fitted effect of over 40% in size. A digest of the protocol: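 Cells were plated and left 24 hr, compounds in DMSO were pinned in, 17beta-estradiol was added to 0.1 nM final, and after 22 hr CellTiter-Fluor reagent was added for 30 min before fluorescence was read.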

Assay [10] can be described thus: qHTS assay to identify small molecule antagonists of the androgen receptor (AR) signaling pathway using the MDA cell line in the presence of 0.5 nM R1881 - cell viability counter screen (AID 1259242). Also: nearly all actives have a fitted effect of over 45% in size. The gist of the method: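 MDA-kb2 cells (MMTV-luciferase, AR/GR responsive) were treated with compounds plus 0.5 nM R1881 (final) for 16 hr at 37C, 0% CO2. Viability was then read in the same wells as live-cell protease fluorescence (CellTiter-Fluor, 30 min).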

Assay [11] addresses Estrogen receptor (Homo sapiens) (UniProt P03372). The assay can be described thus: qHTS assay to identify small molecule antagonists of the estrogen receptor alpha (ER-alpha) signaling pathway using the BG1 cell line in the presence of 0.1 nM 17-beta-estradiol (AID 1259244). Also: nearly all actives have a fitted effect of over 50% in size. A digest of the protocol:
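VM7Luc4E2 cells (endogenous full-length ER-alpha, 4×ERE-luciferase), kept 5 days in phenol red-free, charcoal-stripped FBS medium; 4,000 cells/well. Compounds added with 0.1 nM (final) 17beta-estradiol, 22 hr at 37C; luminescence read with ONE-Glo after 30 min.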

Assay [12] in a line: qHTS assay to identify small molecule HDAC inhibitors (AID 1259364). Also: top concentration of the series differs between compounds; nearly all actives have a fitted effect of over 45% in size. A digest of the protocol:
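Wild-type HCT-116 cells, plated overnight at 37 C, exposed to compounds 2 hr at 37 C; luminogenic HDAC-Glo substrate then added 30 min at room temperature. Luminescence reports relative endogenous class I/II HDAC activity.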

Assay [13] in a line: qHTS assay to identify small molecule HDAC inhibitors - cell viability counter screen (AID 1259365). A digest of the protocol:
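Counter screen in wild-type HCT-116 cells: compounds dissolved in DMSO are pin-transferred onto overnight-plated cells and left 2hr at 37C. ATP-based CellTiter-Glo luminescence then measures viable cells.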

Assay [14] in a line: qHTS assay to identify small molecule agonists of the sonic hedgehog signaling (Shh) pathway - cell viability counter screen (AID 1259366). Also: nearly all actives have a fitted effect of over 50% in size. A digest of the protocol:
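Cells are plated at 2,000 per well and left 4hr at 37C, 5% CO2 before compound addition. After 23hr of treatment, CellTiter-Fluor reagent is added for 1hr at 37C and fluorescence is measured.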

Assay [15] is described as follows: qHTS assay to identify small molecule antagonists of the sonic hedgehog signaling (Shh) pathway - cell viability counter screen (AID 1259367). Also: nearly all actives have a fitted effect of over 55% in size. A digest of the protocol: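 Cells: 3T3 Gli1-Luc, 2,000/well, 4 hr pre-incubation. Compounds in DMSO, then conditioned medium. Incubation 24 hr, 37C, 5% CO2. CellTiter-Fluor at 23 hr, 1 hr, fluorescence.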
Assay [16] is described as follows: qHTS assay to identify small molecule agonists of the sonic hedgehog signaling (Shh) pathway (AID 1259368; calls by dose curve;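 also: NIH/3T3-derived 3T3Gli1-Luc cells carrying a stable Gli1-driven firefly luciferase reporter; series mostly up to about 92 µM; nearly all actives have a fitted effect of over 15% in size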). The gist of the method: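 NIH/3T3-derived 3T3Gli1-Luc cells with stably integrated Gli1-driven firefly luciferase, 2,000 cells/well, compounds added after 4 hr. Incubated 24 hr at 37C, 5% CO2; luminescence read after 30 min with luciferase reagent at room temperature.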

A short description of assay [17]: qHTS RealTime-Glo MT Cell Viability Assay in HEK293 cells - 8 hour (AID 1224887). A digest of the protocol:
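600 cells/well were plated with the nonlytic NanoLuc/prosubstrate reagent, pre-incubated 5 h, then given 23 nL of compound in DMSO. Incubation at 37 C for 40 h, with luminescence from viable-cell-reduced substrate read repeatedly from 0 h.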

A short description of assay [18]: qHTS assay to identify small molecule phospholipidosis (PLD) inducers (AID 1259344; active = well fitted curve in the direction sought with a large enough effect; an effect the other way counts as inactive or inconclusive). The gist of the method:
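Phospholipidosis is scored by imaging LipidTOX-stained pits in HepG2 cells exposed to compound for 24 h at 37 C; pit counts and integrated intensities per well and per cell serve as outputs.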
% is scaled to controls: 0 for no effect and ±100 for the full control effect.

Sequence of Estrogen receptor (Homo sapiens) (P03372 whole entry, looked up): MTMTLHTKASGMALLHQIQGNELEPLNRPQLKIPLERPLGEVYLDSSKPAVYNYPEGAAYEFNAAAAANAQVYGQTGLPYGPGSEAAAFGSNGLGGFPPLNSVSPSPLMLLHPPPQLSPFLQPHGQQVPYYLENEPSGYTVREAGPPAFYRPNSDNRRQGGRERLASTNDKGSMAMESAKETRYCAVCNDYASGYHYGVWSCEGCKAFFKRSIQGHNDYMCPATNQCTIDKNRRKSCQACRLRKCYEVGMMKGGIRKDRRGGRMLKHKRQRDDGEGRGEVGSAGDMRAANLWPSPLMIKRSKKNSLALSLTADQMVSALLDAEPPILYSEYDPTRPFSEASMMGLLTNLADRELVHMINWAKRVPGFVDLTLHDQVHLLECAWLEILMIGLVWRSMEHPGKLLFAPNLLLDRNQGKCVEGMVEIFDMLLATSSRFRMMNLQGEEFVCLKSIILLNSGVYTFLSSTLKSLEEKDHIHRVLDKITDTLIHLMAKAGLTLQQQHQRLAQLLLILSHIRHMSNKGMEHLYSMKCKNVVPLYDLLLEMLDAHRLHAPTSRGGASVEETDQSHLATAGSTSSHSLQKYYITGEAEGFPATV

`CCO[Si](CCCCl)(OCC)OCC`: the Potency result in assay [1], in [2], in assay [3], in assay [4], in [5] and in assay [6] was “inactive” each time. The Potency result in assay [7], in [8], in assay [9], in [10], in assay [11] and in assay [12] was “inactive” throughout. The Potency entry in assay [13], in [14] and in [15] was “inactive” in each case. Further, in assay [16], the compound was classed as inactive.
Turning to `O=C(O)c1ccc(-n2nc(-c3ccccc3O)nc2-c2ccccc2O)cc1`, the Potency result in [1], in [2], in assay [3], in [4], in assay [5] and in assay [17] was “inactive” each time. For the same compound, the Potency entry in [6], in assay [7], in [8], in assay [9], in assay [10] and in assay [12] was “inactive” in each case. The Potency entry in assay [13], in [14] and in assay [15] was “inactive” each time. Further, the PLD induction in assay [18] was -4.07% [at 1.53 µM]. The outcome in assay [16] was inactive.
For `CC(C)(C)OCC1CO1` (stereo not given), the Potency entry in [1], in [2], in assay [4], in [5], in [17] and in [6] was “inactive” each time. In addition, the Potency result in assay [7], in assay [9], in assay [10], in assay [12], in [13] and in assay [14] was “inactive” throughout. Besides, the Potency result in assay [15] was “inactive”. For the same compound, the outcome in [16] was inactive.
Turning to `O=C(NCC1CN(c2ccc(N3CCOCC3=O)cc2)C(=O)O1)c1ccc(Cl)s1` (stereo not given), the Potency result in [1], in assay [3], in [4], in assay [5], in assay [17] and in assay [7] was “inactive” throughout. Besides, the Potency entry in [9], in assay [10], in [13], in assay [14] and in [15] was “inactive” in each case. In addition, in [16], the result was inactive.
With `ClCCOCCOCCCl`, the Potency entry in assay [1], in assay [3], in assay [4], in assay [5], in [17] and in assay [7] was “inactive” throughout. In addition, the Potency result in [9], in assay [10], in [11], in assay [12], in assay [13] and in assay [14] was “inactive” in each case. For the same compound, the Potency result in [15] was “inactive”. Further, the compound was called inactive in assay [16].
As for `C=C1C(=C/C=C2\CCC[C@]3(C)[C@@H]([C@H](C)/C=C/[C@@H](O)C4CC4)CC[C@@H]23)C[C@@H](O)C[C@@H]1O`, the Potency result in assay [1], in assay [2], in [3], in [4], in assay [7] and in assay [9] was “inactive” throughout. For the same compound, the Potency entry in [10], in assay [12], in [14] and in assay [15] was “inactive” in each case. Moreover, the Potency in [5] was 19 µM (active). The result in assay [16] was inactive.
`CC[N+]1(CC)CCC(=C(c2ccccc2)c2ccccc2)C1C` (stereo not given): the Potency entry in assay [1], in [2], in [4], in assay [17], in [6] and in [7] was “inactive” each time. In addition, the Potency result in assay [8], in [9], in assay [10], in [18], in [12] and in [13] was “inactive” each time. Besides, the Potency entry in assay [14] and in [15] was “inactive” each time. Moreover, the result in assay [16] was inactive.
